Assay [1] is described as follows: qHTS of pediatric cancer cell lines to identify multiple opportunities for drug repurposing: Primary screen for control Hh wild type fibroblast cells (AID 1347106). Note: nearly all actives have a fitted effect of over 55% in size. The gist of the method:
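Cells (500-1,000/well) in growth media were settled 5 h at 37 degrees C, then given compounds for 48 h. Viability was read as CellTiter-Glo luminescence. Primary runs used MIPE at 11 points (0.78 nM-46 µM) and NPC at 8 points (0.59 nM-46 µM); follow-ups used 11 points.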

Assay [2] is described as follows: qHTS of pediatric cancer cell lines to identify multiple opportunities for drug repurposing: Primary screen for Rh30 cells (AID 1347107). Note: nearly all actives have a fitted effect of over 75% in size. In outline:
(§1)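 Viability after 48 h compound treatment at 37C, 500-1,000 cells/well, read as ATP luminescence with CellTiter-Glo. Primary screens used 11-point (MIPE, 0.78 nM-46 µM) or 8-point (NPC, 0.59 nM-46 µM) final concentrations; follow-up screens used 11-point dilutions.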
(In general: qHTS replaces the single test concentration by a dilution series.)

A short description of assay [3]: qHTS of pediatric cancer cell lines to identify multiple opportunities for drug repurposing: Primary screen for Rh41 cells (AID 1347108). Note: nearly all actives have a fitted effect of over 70% in size. The gist of the method: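 Readout: CellTiter-Glo luminescence, 48 h treatment. Controls DMSO (neutral) and bortezomib 2.3 µM final (positive). Potency and efficacy taken from primary-screen concentration-response curves.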
Assay [4] is described as follows: qHTS of pediatric cancer cell lines to identify multiple opportunities for drug repurposing: Confirmatory screen for A673 cells (AID 1347110). Note: nearly all actives have a fitted effect of over 65% in size. In outline: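 Forty-eight-hour viability assay. Follow-up compounds ran at 11-point dilutions; positive control bortezomib at 2.3 uM final, neutral control DMSO.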
A short description of assay [5]: qHTS of pediatric cancer cell lines to identify multiple opportunities for drug repurposing: Confirmatory screen for SK-N-MC cells (AID 1347111).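 Note: cells exposed to compound for 48 h before the readout; nearly all actives have a fitted effect of over 70% in size.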 In outline:
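SK-N-MC cells at 500-1,000 cells/well in growth media were pre-incubated 5 h, then exposed to compounds at 11-point dilutions for 48 h at 37 degrees C, 5% CO2. Viability was read as CellTiter-Glo luminescence.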

A short description of assay [6]: qHTS of pediatric cancer cell lines to identify multiple opportunities for drug repurposing: Confirmatory screen for BT-12 cells (AID 1347112). Note: nearly all actives have a fitted effect of over 55% in size. The gist of the method: as §1
A short description of assay [7]: qHTS of pediatric cancer cell lines to identify multiple opportunities for drug repurposing: Confirmatory screen for LAN-5 cells (AID 1347113). Note: nearly all actives have a fitted effect of over 65% in size. In outline:
as §1

Assay [8] is described as follows: qHTS of pediatric cancer cell lines to identify multiple opportunities for drug repurposing: Confirmatory screen for DAOY cells (AID 1347114). Note: nearly all actives have a fitted effect of over 65% in size. In outline: (§2)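 Viability measured as metabolically active cells via CellTiter-Glo luminescence following 48 hours of compound exposure, 11-point dilutions in confirmatory testing. 500-1,000 cells/well plated 5 hours before dosing; controls were DMSO and 2.3 µM bortezomib.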

Assay [9] in a line: qHTS of pediatric cancer cell lines to identify multiple opportunities for drug repurposing: Confirmatory screen for NB-EBc1 cells (AID 1347115). Note: nearly all actives have a fitted effect of over 45% in size. The gist of the method: as §1
Assay [10] in a line: qHTS of pediatric cancer cell lines to identify multiple opportunities for drug repurposing: Confirmatory screen for BT-37 cells (AID 1347117). Note: nearly all actives have a fitted effect of over 55% in size. The gist of the method:
as §1

Assay [11] is described as follows: qHTS of pediatric cancer cell lines to identify multiple opportunities for drug repurposing: Confirmatory screen for TC32 cells (AID 1347118). Note: nearly all actives have a fitted effect of over 65% in size. In outline:
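TC32 cells, 500-1,000/well in growth medium, compound-treated 48 h at 37 °C; viability from CellTiter-Glo luminescence. Primary screen: MIPE 11-point (0.78 nM–46 µM final), NPC 8-point (0.59 nM–46 µM final); confirmatory at 11-point dilutions.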

Assay [12] is described as follows: qHTS of pediatric cancer cell lines to identify multiple opportunities for drug repurposing: Confirmatory screen for MG 63 (6-TG R) cells (AID 1347119). Note: nearly all actives have a fitted effect of over 55% in size. In outline:
as §1

Assay [13] can be described thus: qHTS of pediatric cancer cell lines to identify multiple opportunities for drug repurposing: Confirmatory screen for control Hh wild type fibroblast cells (AID 1347121). Note: nearly all actives have a fitted effect of over 70% in size. The gist of the method: as §1
Assay [14] is described as follows: qHTS of pediatric cancer cell lines to identify multiple opportunities for drug repurposing: Confirmatory screen for Rh41 cells (AID 1347123).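 Note: 48 h compound exposure; nearly all actives have a fitted effect of over 60% in size.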 In outline:
as §1

Assay [15] is described as follows: qHTS of pediatric cancer cell lines to identify multiple opportunities for drug repurposing: Confirmatory screen for Rh30 cells (AID 1347126). Note: nearly all actives have a fitted effect of over 55% in size. In outline:
as §1

Assay [16] can be described thus: qHTS of pediatric cancer cell lines to identify multiple opportunities for drug repurposing: Confirmatory screen for NB1643 cells (AID 1347109). Note: nearly all actives have a fitted effect of over 45% in size. The gist of the method: as §1
Assay [17] in a line: qHTS of pediatric cancer cell lines to identify multiple opportunities for drug repurposing: Confirmatory screen for SJ-GBM2 cells (AID 1347116). Note: nearly all actives have a fitted effect of over 60% in size. The gist of the method:
as §2

Assay [18] is described as follows: qHTS of pediatric cancer cell lines to identify multiple opportunities for drug repurposing: Confirmatory screen for U-2 OS cells (AID 1347122). Note: nearly all actives have a fitted effect of over 65% in size. The gist of the method:
as §1

A short description of assay [19]: qHTS of pediatric cancer cell lines to identify multiple opportunities for drug repurposing: Confirmatory screen for RD cells (AID 1347124). The gist of the method:
as §1

A short description of assay [20]: qHTS of pediatric cancer cell lines to identify multiple opportunities for drug repurposing: Confirmatory screen for Rh18 cells (AID 1347125). Note: nearly all actives have a fitted effect of over 55% in size. The gist of the method:
as §1

Structures are written as SMILES. Records with an inconclusive call do not appear. Activity calls are given as the source filed them. Calls come from the whole dose curve; as a rule, active = well fitted curve in the direction sought with a large enough effect; inconclusive = small, poorly fitted or top-dose-only effect, or another doubt; inactive = no such curve, though single readings can be large; an effect the other way counts as inactive or inconclusive.
Potency is the fitted concentration of half-maximal effect.

Take `Clc1cccc(-c2nnnn2Cc2cccnc2)c1Cl`: the Potency entry in [1], in assay [2] and in [3] was “inactive” each time.
Consider `c1nc2nc(Nc3ccc(N4CCOCC4)cc3)nc(NC3CCCCC3)c2[nH]1`, for which, in assay [1], the Potency entry was “inactive”. Moreover, the Potency in assay [2] was 11800 nM (active); in [3], 5900 nM (active).
For the molecule `COc1cccc2c(NCc3ccccc3)nc(-n3c(N)nc4ccccc43)nc12`, in [1], the Potency result is “inactive”. Further, the Potency in assay [2] is 14800 nM (active); in assay [3], 18700 nM (active); in assay [4], 7370 nM (active); in [5] it was 7370 nM (active); in [6], 13100 nM (active); in assay [7] it was 9270 nM (active). Moreover, the Potency is 2330 nM (active) in assay [8]; 8270 nM (active) in [9]; 7370 nM (active) in assay [10]; 7370 nM (active) in [11]; 5850 nM (active) in assay [12]; 9270 nM (active) in assay [13]. Moreover, the Potency in [14] is 208 nM (active); in [15], 46.5 nM (active).
In the case of `CC1(C)OC2=C(C(=O)c3ccccc3C2=O)[C@H](NCc2ccccc2)[C@H]1O`, the Potency in [1] is 23500 nM (active); in assay [2], 5900 nM (active); in [3], 7430 nM (active); in assay [16], 7370 nM (active); in assay [4], 2930 nM (active); in [5], 5220 nM (active). For the same molecule, the Potency is 20800 nM (active) in [6]; 7370 nM (active) in [7]; 8270 nM (active) in assay [8]; 7370 nM (active) in assay [17]; 5220 nM (active) in assay [10]; 4140 nM (active) in assay [11]. The Potency was 16500 nM (active) in assay [12]; 13100 nM (active) in [13]; 1850 nM (active) in [18]; 2930 nM (active) in [14]; 8270 nM (active) in assay [19]; 7370 nM (active) in assay [20].
As to `CC(NCc1ccc2c(c1)nc(NC(=O)c1ccc(-c3cn[nH]c3)s1)n2CC(C)(C)O)C(C)(C)C` (centres undefined), the Potency is 2350 nM (active) in assay [1]; 14800 nM (active) in assay [2]; 743 nM (active) in assay [3]; 293 nM (active) in [16]; 827 nM (active) in [4]; 928 nM (active) in [6]. In addition, the Potency in assay [8] is 1470 nM (active); in [17] it was 1040 nM (active); in [12], 1310 nM (active); in [13], 7370 nM (active); in assay [18] it was 928 nM (active); in assay [14] it was 737 nM (active). For the same molecule, the figures for the Potency in assay [19], in assay [20] and in assay [15] were 928 nM (active), 2610 nM (active) and 657 nM (active), respectively.
Regarding `CCn1cc(-c2ccnc3[nH]c(-c4cccc(CN(C)C)c4)cc23)c(-c2ccc(NC(=O)N(C)C)cc2)n1`, the Potency is 20900 nM (active) in [1]; 14800 nM (active) in assay [2]; 5900 nM (active) in assay [3]; 3690 nM (active) in assay [16]; 1850 nM (active) in assay [4]; 65.7 nM (active) in [5]. Also, the Potency in assay [7] was 6570 nM (active); in assay [8] it was 18500 nM (active); in assay [17], 928 nM (active); in [10], 5220 nM (active); in [11], 46.5 nM (active); in assay [12] it was 1850 nM (active). The Potency in assay [14] was 1850 nM (active); in [19] it was 1040 nM (active); in assay [20] it was 16500 nM (active); in [15] it was 293 nM (active).
Regarding `CCCNC(=O)Nc1ccc(Oc2ncnc3cc(OC)c(OC)cc23)cc1Cl`, the Potency entry in [1], in [2] and in assay [3] was “inactive” throughout.
On to `Nc1ccccc1NC(=O)c1ccc(CNc2nccc(-c3cccnc3)n2)cc1`, for which the Potency was 14800 nM (active) in assay [1]; 1180 nM (active) in assay [3]; 2610 nM (active) in assay [4]; 2930 nM (active) in [8]; 1470 nM (active) in [17]; 414 nM (active) in assay [18]. Also, the Potency is 1650 nM (active) in assay [19], 1170 nM (active) in [20] and 1650 nM (active) in assay [15]. The Potency entry in assay [2], in assay [5], in assay [10], in [11], in assay [12] and in assay [13] was “inactive” each time.
In the case of `CCC[C@H](NC(=O)C(C#N)=Cc1cccc(Br)n1)c1ccccc1`, the Potency entry in assay [1] is “inactive”. Moreover, in [3], the Potency is 14800 nM (active).
As to `COc1c(OCCCN2CCOCC2)ccc2c3n(c(=NC(=O)c4cnc(N)nc4)nc12)CCN3`, the Potency result in [1], in [6], in assay [8] and in assay [18] was “inactive” each time. Moreover, the Potency was 102 nM (active) in assay [3]; 2290 nM (active) in [16]; 1020 nM (active) in assay [4]; 1020 nM (active) in [5]; 644 nM (active) in [7]; 2570 nM (active) in assay [9]. Further, the Potency is 2040 nM (active) in assay [17]; 6440 nM (active) in [10]; 1020 nM (active) in assay [11]; 229 nM (active) in [12]; 644 nM (active) in assay [20]; 456 nM (active) in assay [15].
Turning to `C=C1C(=CC=C2CCCC3(C)[C@@H]([C@H](C)C=CC=CC(O)(CC)CC)CC[C@@H]23)C[C@@H](O)C[C@@H]1O` (some centres undefined), the Potency entry in assay [1] is “inactive”. Further, the Potency in assay [3] is 18700 nM (active).
In the case of `COc1ccc(C=Cc2cc(OC)c(OC)c(OC)c2)cc1O`, the Potency result in assay [1], in assay [2], in [13], in assay [20] and in assay [15] was “inactive” in each case. Also, the Potency in assay [4] is 18.5 nM (active); in assay [5], 16.5 nM (active); in [7], 52.2 nM (active); in assay [8] it was 73.7 nM (active); in assay [9], 14.7 nM (active); in assay [10], 14.7 nM (active). Also, the Potency was 13.1 nM (active) in [11]; 10.4 nM (active) in assay [12]; 26.1 nM (active) in assay [18]; 10.4 nM (active) in assay [14]; 11.7 nM (active) in assay [19].

These data come from PubChem BioAssay (NCATS).
